An excerpt weighted towards active compounds, which were near 2.4% of everything screened.
D2 ag-1: agonists of human D2 dopamine receptor. activation, % at 2 µM. P14416. HEK293 T-REx D2 cells, calcium flux agonist mode. hit rate 0.53% among 340,000;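 active = activation over 3 SD above normal in the single-dose calcium agonist read, cut at about 30% in these data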
Target sequence (P14416 whole entry, looked up): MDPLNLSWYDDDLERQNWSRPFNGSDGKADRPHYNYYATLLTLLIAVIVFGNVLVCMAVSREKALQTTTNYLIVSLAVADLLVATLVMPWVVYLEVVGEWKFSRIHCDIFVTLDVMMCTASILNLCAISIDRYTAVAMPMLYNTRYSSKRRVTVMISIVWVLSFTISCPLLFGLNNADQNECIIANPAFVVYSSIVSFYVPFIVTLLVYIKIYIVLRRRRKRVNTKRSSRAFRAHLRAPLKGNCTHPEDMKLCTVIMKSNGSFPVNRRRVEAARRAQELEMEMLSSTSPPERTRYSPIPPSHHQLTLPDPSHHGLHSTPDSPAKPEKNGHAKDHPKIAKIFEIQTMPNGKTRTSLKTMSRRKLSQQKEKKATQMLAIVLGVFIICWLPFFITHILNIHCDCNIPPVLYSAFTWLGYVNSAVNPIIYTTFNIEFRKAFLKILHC
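Agonism scored from kinetic calcium signal (1 read/sec, 180 s) following compound pin transfer, after a 10 s baseline. Cells: HEK293 Trex line expressing inducible D2 receptor coupled to calcium, dye-loaded after overnight culture at 30 C.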
D2 PAM-1: positive allosteric modulators of human D2 dopamine receptor; potentiation, % at 10 µM; HEK293 T-REx D2, calcium flux, EC20 dopamine potentiation; AID 485347; hit rate 0.34% among 340,000; P14416;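 active = potentiation over 3 SD above the plate norm, cut at about 30% in these data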
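Tetracycline-induced HEK293 T-REx cells force-coupled to calcium signalling expressed D2; compounds were pin-added after a 10 s baseline, read kinetically 180 s, then an EC20 dopamine challenge followed with a further 180 s calcium read.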
D2 ag-2: agonists of human D2 dopamine receptor (beta-arrestin); DiscoveRx PathHunter D2 beta-arrestin, luminescence, 90 min; 100% = 57 uM dopamine signal; activation, % (no concentration beside the values); hit rate 0.084% among 360,000; P14416; in the data active = activation above about 40%; inconclusive = between about 15% and that limit
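DiscoveRx PathHunter D2 beta-arrestin cells (2,100/well) attached overnight, then compound-stimulated 90 min at 37 C in HBSS/10 mM HEPES/0.1% Tween-20 buffer; beta-galactosidase complementation read by luminescence after 1 h at ambient temperature. Dopamine 57 uM final (EC100) as control.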
D2 PAM-2: positive allosteric modulators of human D2 dopamine receptor | P14416 | DiscoveRx D2 beta-arrestin cells, luminescence, 90 min; 100% = 57 uM dopamine signal | potentiation, % (concentration not given with the values) | hit rate 0.23% among 360,000 | AID 624464; in the data active = potentiation above about 50%; inconclusive = mostly about 30% to 49%
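PathHunter D2 cells, attached overnight at 37 deg C, received compound in DMSO plus dopamine at EC20 (50 nM final) for 90 min at 37 deg C. Beta-arrestin recruitment was read as luminescence after 1 h with detection reagent at ambient temperature.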
D2 antagonist: antagonists of human D2 dopamine receptor | P14416 | HEK293 TREx D2 cells, calcium flux, dopamine EC80 | inhibition, % at 10 µM | hit rate 2% among 340,000 | AID 485344; in the data active = inhibition above about 30%; inactive = below that, where a call was filed
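In this primary screen, negative modulation is detected by tracking calcium flux after an EC80 dopamine challenge in inducible HEK293 T-REx D2 cells preexposed to test compound for 180 s.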
D3 arrestin ag: confirmation of human D3 dopamine receptor agonists, beta-arrestin; shares compounds with D2 ag-1; DiscoveRx D3 beta-arrestin cells, luminescence, 90 min; Potency, µM (doses to about 76.9 µM), hits mostly activators; hit rate 4% among 2,300; note: nearly all actives have a fitted effect of over 70% in size
D2 ag-3: activates human D2 dopamine receptor in D3 counterscreen | shares compounds with D2 ag-1 | DiscoveRx PathHunter D2 beta-arrestin, luminescence, 90 min; response scale: percent relative to full dopamine signal | Potency, µM (doses to about 76.9 µM), hits mostly activators | hit rate 5.9% among 2,300; note: nearly all actives have a fitted effect of over 70% in size
Hits are given with their value; – = inactive; ? = inconclusive; · = no result shown; ! = not active in a repeat. Unless noted, calls come from the whole dose curve; as a rule, active = well fitted activation curve with a large enough effect; inconclusive = small, poorly fitted or top-dose-only effect; inactive = flat fitted curve, though single readings scatter.

SMILES	D2 ag-1	D2 PAM-1	D2 ag-2	D2 PAM-2	D2 antagonist	D3 arrestin ag	D2 ag-3
CCN1CCc2nc(N)sc2C1	68	–	–	–	35	–	–
CCOC(=O)c1ccc(NC(=O)CN2CCN(C(=O)c3ccco3)CC2)cc1	80	–	?	–	67	22µM	?
Cc1ccc(S(=O)(=O)N2CCN(C(=O)COC(=O)CSc3cc(C)ccc3C)CC2)c(C)c1	–	–	–	–	–	–	–
O=C(Oc1ccccc1)c1cccc2cccc(C(=O)Oc3ccccc3)c12	–	–	–	–	–	·	·
O=C(CCN1CCN(c2ccccc2)CC1)Nc1ccc2c(c1)OCO2	103	–	?	–	108	?	?
CN=c1scc(C)n1/N=C/c1ccc(O)c(O)c1O	40	–	52	93	–	40µM	–
N#CC1=C(N)NC(SCC(=O)Nc2ccc(Br)cc2)=C(C#N)C12CCCCC2	75.4	–	–	–	–	–	–
O=c1/c(=C\c2cc([N+](=O)[O-])cc([N+](=O)[O-])c2O)sc2nc3ccccc3n12	–	–	–	–	31	–	–
Cc1cc(OCC(=O)Nc2ncn[nH]2)ccc1Cl	–	–	–	–	–	–	–
COc1ccc(/C=N/Nc2nnc(-c3ccccc3)c(=O)[nH]2)cc1	60	–	–	–	–	–	–
COc1ccc(C2CC(c3cccs3)=NN2C(=O)CCCC(=O)O)cc1OC (stereo not drawn)	·	·	–	–	·	·	·
Cc1ccc(-c2csc(NC(=O)C[n+]3cc(-c4ccc(C)cc4)n4c3CCC4)n2)cc1	–	–	–	–	–	·	·
Cc1ccccc1[C@@H](NC(=O)OC(C)(C)C)C(=O)OC(C)(C)C	–	–	–	–	–	–	–
COc1cccc(CNC(=O)CCC2CCCN(C(=O)c3cc(C)on3)C2)c1 (stereo not drawn)	–	–	–	–	–	·	·
CCCN(CCC)CCNC(=O)CCC(=O)Nc1ccc2nc(N3CCN(C)CC3)cc(C)c2c1	–	–	–	–	–	–	–
CN(CCNC(=O)c1ccc(CS(=O)(=O)c2ccc(Br)cc2)o1)CCc1ccccc1	53	–	–	–	–	–	–
Nc1nc(N)c2cc(S(=O)(=O)c3ccc4ccccc4c3)ccc2n1	·	·	–	–	·	·	·
CC(Cc1ccccc1)NC(=O)C1(c2ccccc2)CCOCC1 (stereo not drawn)	–	–	–	–	–	·	·
COC(=O)c1ccccc1NC(=O)CN1CCc2ccccc2C1	–	–	–	–	–	·	·
O=C(c1ccc(Cl)cc1)N1CCN(CCOc2ccccc2)CC1	74	–	?	–	76	0.1µM	25µM
O=C(CCN1CCN(c2ccc(F)cc2)CC1)Nc1ccccc1F	35.3	–	–	–	65.4	–	–
COc1ccc2[nH]c3c(=O)n4c(nc3c2c1)SCC4	–	–	–	–	–	·	·
Cc1cccc(Cn2c(=O)oc3ccc(C)cc32)c1	–	–	–	–	31	–	–
CC(=O)N1CCN(C(=O)COC(=O)COc2c(C)cc(C)cc2C)CC1	–	–	–	–	–	–	–
CCc1cccc(CC)c1-n1nnc2c(sc3nc(C)cc(C)c32)c1=O	–	–	·	·	·	·	·
SMILES	D2 ag-1	D2 PAM-1	D2 ag-2	D2 PAM-2	D2 antagonist	D3 arrestin ag	D2 ag-3
CCOc1ccc(NC(=O)CC2C(=O)N(c3ccccc3)C(=O)N2Cc2cccc(OC)c2)cc1 (stereo not drawn)	·	–	·	·	·	·	·
O=[N+]([O-])c1cccc(CON=Cc2ccccc2O)c1	·	·	–	–	·	·	·
COC(=O)c1cccc(NC(=O)CN2CCc3ccccc3C2)c1	–	–	–	–	–	?	–
CCCN(C(=O)Cn1nc(Cc2ccncc2)c2ccccc2c1=O)c1ccccc1C	–	–	·	·	·	·	·
COc1cc(Cn2cnnn2)ccc1O	–	–	–	–	–	–	–
CCCCNCCCOc1cccc(Cl)c1Cl	49	–	–	–	87	–	–
COc1ccccc1C(=O)NC(=S)Nc1cccnc1Cl	–	–	–	–	–	·	·
O=C(c1cc(-c2ccccc2)nc2ccccc12)N1CCCC1	–	–	–	–	–	·	·
O=C(CCC(=O)c1ccccc1)NCCc1c[nH]c2ccccc12	66	–	–	–	–	–	–
CCOC(=O)N1CCC(N(CCCOC)C(=O)Nc2ccc(CC)cc2)CC1	–	–	–	–	–	–	–
COCCCNC(=O)C1CCN(c2nc3ccc(C)cc3[nH]2)CC1	–	–	·	·	·	·	·
CNc1nc(N)c([N+](=O)[O-])c(NCc2ccccc2)n1	–	–	–	–	44	–	–
CCOC(=O)C(NCCCCl)c1ccccc1 (stereo not drawn)	35	–	–	–	–	–	–
CC1=CC(=O)c2ccccc2C1=O	–	–	–	–	–	·	·
O=C(Cn1c2ncccc2c(=O)n1-c1ccccc1)Nc1cccc(C(F)(F)F)c1	–	–	·	·	·	·	·
COC(=O)C1CCN(Cc2ccc(C)cc2)CC1	75	–	?	–	69	–	?
CCc1ccc(NC(=O)C(=O)NCCN2CCN(C(=O)c3ccco3)CC2)cc1	67	–	?	–	–	5µM	?
Cc1ccc(N(C(=O)c2csnn2)C(C(=O)NC(C)(C)C)c2cccs2)cc1 (stereo not drawn)	–	–	–	–	–	·	·
COc1cccc(OCC(O)CN2CCC(Cc3ccccc3)CC2)c1 (stereo not drawn)	–	–	–	–	–	·	·
Nc1nc2c(s1)CCCCCCCCCC2	–	–	–	–	–	·	·
COCCOCC(O)CN1CCN(c2ccccc2)CC1 (stereo not drawn)	84	–	–	–	59	–	–
CCOc1ccc(N(CC)S(=O)(=O)c2cc(Br)cc3c2N(C(C)=O)C(C)C3)cc1 (stereo not drawn)	–	–	·	·	·	·	·
Clc1ccc(CN2CCN(c3ncccn3)CC2)cc1	73	–	68	53	85	?	2.8µM
Cc1c(-c2ccccc2)nc2ccccc2c1C(=O)OCC(=O)Nc1ncc(C(F)(F)F)cc1Cl	–	–	–	–	30	–	–
COc1ccc(CCNC(=O)CNCC(c2ccccc2)N(C)C)cc1OC (stereo not drawn)	33	–	–	–	–	–	–
CN(C(=O)c1ccc(NC(=O)Cc2cccc(NC(=O)C3CCN(C(=O)C4CC4)CC3)c2)cc1)C1CCCC1	–	–	–	–	–	–	–
COc1cccc(CNC(=O)CSc2ccc(-c3sc(-c4ccccc4)nc3C)nn2)c1	–	–	·	·	·	·	·
c1ccc(CN2CCN(c3ncccn3)CC2)cc1	86	–	56	?	84	?	2.5µM
OCCC1CN(CCCc2ccccc2)CCN1Cc1ccccc1 (stereo not drawn)	57	–	–	–	40	–	–
CC(C)Oc1ccc(C(=O)N2CCN(c3nc4c(F)cc(F)cc4s3)CC2)cc1	·	–	·	·	·	·	·
